# According to PubChem BioAssay (EPA / NIEHS):
# Some compounds were tested as several samples or in several runs, with calls that do not always agree. Active and inactive are the calls of the source. The calls were made as follows: active = hit-call score of the fitted dose curve at least 0.9, where 1 is the maximum; inactive = score below 0.9.
# Experiment: ATG_PBREM_CIS: Attagene CIS-FACTORIAL HepG2 Assay for human Phenobarbital-responsive Enhancer Module (PBREM) (AID 2282955)
# Settings: HepG2 PBREM cis-reporter, Attagene multiplexed transcription; actives raise or lower the signal
# How it was run: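 HepG2, transient MRTU transfection, 24 h dosing; RNA → oligo(dT) RT → PCR → 6-FAM extension → HpaI → CE. Bidirectional fit vs DMSO.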
SMILES,outcome,AC50
CC1(C)C(C=C(Cl)Cl)C1C(=O)OCc1cccc(Oc2ccccc2)c1 (stereo not given),inactive,
CCCOC(=O)c1ccc(C(=O)OCCC)nc1,inactive,
O=C(Nc1ccc([N+](=O)[O-])cc1Cl)c1cc(Cl)ccc1O,,0.7 µM (active)
COc1nc(C)nc(NC(=O)NS(=O)(=O)c2ccccc2OCCCl)n1,inactive,
N#CSCSc1nc2ccccc2s1,inactive,
CCC(O)=C1C(=O)CC(C(=O)O)CC1=O (stereo not given),inactive,
CSC(=O)c1cccc2nnsc12,inactive,
C[C@]12C[C@H](O)[C@H]3[C@@H](CCC4=CC(=O)CC[C@@]43C)[C@@H]1CC[C@@H]2C(=O)CO,inactive,
O=C(O)C1(C(=O)Nc2ccc(Cl)cc2Cl)CC1,inactive,
COC(=O)c1ccc(I)cc1S(=O)(=O)NC(=O)Nc1nc(C)nc(OC)n1,inactive,
CC(=O)S[C@@H]1CC2=CC(=O)CC[C@]2(C)[C@H]2CC[C@@]3(C)[C@@H](CC[C@@]34CCC(=O)O4)[C@H]12,inactive,
CCNc1nc(N)nc(Cl)n1,inactive,
CC(C)CCCCCCc1ccc(O)cc1,inactive,15.8 µM (active)
CCCCOC(=O)[C@@H](C)Oc1ccc(Oc2ccc(C(F)(F)F)cn2)cc1,inactive,
CCCCC(CC)COC(=O)c1ccccc1C(=O)O (stereo not given),inactive,
CCOC(=O)[C@H](C)Oc1ccc(Oc2nc3ccc(Cl)cc3o2)cc1,inactive,
CCCCOC(=O)C(C)Oc1ccc(Oc2ccc(C(F)(F)F)cn2)cc1 (stereo not given),inactive,
CCCCC(CC)CN1C(=O)C2C3C=CC(C3)C2C1=O (stereo not given),,50 µM (active)
CCOC(=O)C(C)Oc1ccc(Oc2nc3ccc(Cl)cc3o2)cc1 (stereo not given),inactive,
